For some assays here: Entries with a potency or affinity are not part of this list.
What was measured:
Set-up in all cases: scale not given: direction of the effect not stated beside the values
[1] = molecular target: Protein translocase subunit SecA (Escherichia coli (strain K12)) (UniProt P10408); test: Assay to Identify E. coli SecA ATPase Inhibitors; format: functional; settings: 30 µM
[2] = molecular target: T1, Ubiquitin-activating enzyme e1, putative (Leishmania donovani (strain BPK282A1)) (UniProt E9BSI1); test: Leishmania donovani Ubiquitin Activating Enzyme (LdE1); format: functional; settings: 30 µM
T1 sequence (whole entry): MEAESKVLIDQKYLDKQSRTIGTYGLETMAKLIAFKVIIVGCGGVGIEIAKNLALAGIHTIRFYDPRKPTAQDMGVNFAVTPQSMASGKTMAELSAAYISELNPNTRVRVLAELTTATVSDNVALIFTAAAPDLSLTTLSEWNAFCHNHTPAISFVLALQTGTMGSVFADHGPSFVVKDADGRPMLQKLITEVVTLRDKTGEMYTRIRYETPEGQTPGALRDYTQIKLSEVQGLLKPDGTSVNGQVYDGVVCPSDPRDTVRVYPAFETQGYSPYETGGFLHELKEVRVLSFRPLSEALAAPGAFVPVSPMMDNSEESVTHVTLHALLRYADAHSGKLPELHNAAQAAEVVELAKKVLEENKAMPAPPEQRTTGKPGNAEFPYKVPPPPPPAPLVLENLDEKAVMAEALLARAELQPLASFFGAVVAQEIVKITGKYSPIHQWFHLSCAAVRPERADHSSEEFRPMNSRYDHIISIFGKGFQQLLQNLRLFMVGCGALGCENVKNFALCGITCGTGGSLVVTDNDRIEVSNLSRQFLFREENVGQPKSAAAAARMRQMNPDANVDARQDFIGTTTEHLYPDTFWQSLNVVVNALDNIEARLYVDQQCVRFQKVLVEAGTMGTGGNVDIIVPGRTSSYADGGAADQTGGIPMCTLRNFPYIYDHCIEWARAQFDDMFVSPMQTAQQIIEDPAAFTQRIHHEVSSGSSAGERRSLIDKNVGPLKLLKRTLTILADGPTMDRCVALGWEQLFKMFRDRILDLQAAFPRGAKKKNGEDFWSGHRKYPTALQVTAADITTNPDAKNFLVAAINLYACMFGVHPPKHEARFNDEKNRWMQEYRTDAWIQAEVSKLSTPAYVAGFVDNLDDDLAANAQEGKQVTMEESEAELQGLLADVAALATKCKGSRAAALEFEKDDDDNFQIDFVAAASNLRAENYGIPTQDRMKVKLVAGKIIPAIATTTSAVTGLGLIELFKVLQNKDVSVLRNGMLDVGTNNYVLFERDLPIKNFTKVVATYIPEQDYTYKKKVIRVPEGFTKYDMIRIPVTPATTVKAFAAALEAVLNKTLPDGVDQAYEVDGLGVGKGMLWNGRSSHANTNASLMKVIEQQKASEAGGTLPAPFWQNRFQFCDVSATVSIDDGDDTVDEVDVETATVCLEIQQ

[3] = molecular target: AMP-activated protein kinase, AMPK (Homo sapiens) (UniProt P54646+O43741+P54619+Q9UGJ0+Q9Y478+Q13131+Q9UGI9); test: AMP-dependent Kinase enzyme assay. An in vitro enzyme assay that detects ADP turnover that is directly proportional to AMPK activity. This uses naive AMPK that is activated during the assay with MK-8722; format: functional; settings: 30 µM
[4] = molecular target: Sialic acid-binding Ig-like lectin 9 (Homo sapiens) (UniProt Q9Y336); test: Hs-Siglec9 ALPHAscreen SOP 20170721; settings: 10 µM
[5] = system: Trypanosoma cruzi; test: Trypanosoma cruzi phosphomannomutase and mannose-1-phosphate guanylyltransferase assay; format: functional; settings: 10 µM
[6] = molecular target: T2, Arginase-2, mitochondrial (Homo sapiens) (UniProt P78540); test: in vitro enzyme assay to detect the production of urea directly proportional to the activity of Arginase II; format: functional; settings: 33.3 µM; note: in the data most compounds retested in dose-response had high values
T2 sequence (whole entry): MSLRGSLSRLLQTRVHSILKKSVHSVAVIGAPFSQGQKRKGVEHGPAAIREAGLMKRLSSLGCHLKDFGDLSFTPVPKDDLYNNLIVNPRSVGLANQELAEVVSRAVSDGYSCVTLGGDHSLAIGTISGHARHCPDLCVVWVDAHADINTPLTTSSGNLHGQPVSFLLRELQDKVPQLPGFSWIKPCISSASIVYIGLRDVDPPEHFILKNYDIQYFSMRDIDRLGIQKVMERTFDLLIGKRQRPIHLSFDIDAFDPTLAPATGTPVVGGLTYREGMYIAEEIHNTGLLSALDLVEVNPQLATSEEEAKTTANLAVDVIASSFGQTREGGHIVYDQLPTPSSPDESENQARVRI

[7] = molecular target: T3, Proteasome subunit beta (Trypanosoma cruzi) (UniProt O96673); test: Trypanosoma cruzi proteasome chymotrypsin-like activity (TcProtChymo) assay.; note: in the data most compounds retested in dose-response had high values; format: functional; settings: 9.37 µM
T3 sequence (whole entry): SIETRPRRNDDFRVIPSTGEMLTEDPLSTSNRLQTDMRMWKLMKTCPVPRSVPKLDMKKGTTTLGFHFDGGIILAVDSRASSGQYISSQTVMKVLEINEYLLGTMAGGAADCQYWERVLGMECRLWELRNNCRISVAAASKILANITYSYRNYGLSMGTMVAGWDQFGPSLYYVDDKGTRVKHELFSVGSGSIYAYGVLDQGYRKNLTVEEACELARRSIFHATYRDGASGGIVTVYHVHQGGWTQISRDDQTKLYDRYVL

[8] = species on record: Homo sapiens; test: To identify inhibition of the IFN signalling (Jak-Stat) pathway via expression of an eGFP reporter gene under the control of an IFN-stimulated response element (ISRE) containing MxA promoter.; format: functional; settings: 30 µM
[9] = molecular target: T4, Tyrosyl-tRNA synthetase, putative (Trypanosoma cruzi (strain CL Brener)) (UniProt Q4DSP6); test: Trypanosoma cruzi tyrosyl tRNA synthetase (TcYRS) _High Tyrosine SOP; format: functional; settings: 30 µM; note: in the data most compounds retested in dose-response had high values
T4 sequence (whole entry): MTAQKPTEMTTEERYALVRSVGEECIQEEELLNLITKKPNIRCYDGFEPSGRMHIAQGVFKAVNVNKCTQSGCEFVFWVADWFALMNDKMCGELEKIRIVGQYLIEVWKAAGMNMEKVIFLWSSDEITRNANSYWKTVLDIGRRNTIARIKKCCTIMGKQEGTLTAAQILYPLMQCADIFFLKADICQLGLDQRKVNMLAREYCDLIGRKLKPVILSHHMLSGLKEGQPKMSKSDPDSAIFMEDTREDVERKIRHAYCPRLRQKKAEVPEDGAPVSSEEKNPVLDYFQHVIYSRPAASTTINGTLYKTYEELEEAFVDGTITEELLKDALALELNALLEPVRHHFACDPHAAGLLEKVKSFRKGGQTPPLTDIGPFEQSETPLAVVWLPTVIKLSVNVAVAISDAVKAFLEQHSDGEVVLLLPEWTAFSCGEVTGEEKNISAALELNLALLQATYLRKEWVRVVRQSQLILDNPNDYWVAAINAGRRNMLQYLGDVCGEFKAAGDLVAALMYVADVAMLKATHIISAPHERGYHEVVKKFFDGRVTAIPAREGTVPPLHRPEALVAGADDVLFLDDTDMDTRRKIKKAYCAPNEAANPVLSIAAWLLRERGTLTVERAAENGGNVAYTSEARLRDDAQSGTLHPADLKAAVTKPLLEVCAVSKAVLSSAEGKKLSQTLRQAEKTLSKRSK

[10] = molecular target: T4, Tyrosyl-tRNA synthetase, putative (Trypanosoma cruzi (strain CL Brener)); test: Trypanosoma cruzi tyrosyl tRNA synthetase (TcYRS) SOP; format: functional; settings: 30 µM
[11] = molecular target: Chromo domain-containing protein 1 (Saccharomyces cerevisiae (strain ATCC 204508 / S288c) (Baker's yeast)) (UniProt P32657); test: ScCHD-1 Enzyme Inhibition Assay; format: functional; settings: 30 µM; note: in the data most compounds retested in dose-response had high values
Sequence of Chromo domain-containing protein 1 (Saccharomyces cerevisiae (strain ATCC 204508 / S288c) (Baker's yeast)) (P32657 whole entry, the tested form may be a part): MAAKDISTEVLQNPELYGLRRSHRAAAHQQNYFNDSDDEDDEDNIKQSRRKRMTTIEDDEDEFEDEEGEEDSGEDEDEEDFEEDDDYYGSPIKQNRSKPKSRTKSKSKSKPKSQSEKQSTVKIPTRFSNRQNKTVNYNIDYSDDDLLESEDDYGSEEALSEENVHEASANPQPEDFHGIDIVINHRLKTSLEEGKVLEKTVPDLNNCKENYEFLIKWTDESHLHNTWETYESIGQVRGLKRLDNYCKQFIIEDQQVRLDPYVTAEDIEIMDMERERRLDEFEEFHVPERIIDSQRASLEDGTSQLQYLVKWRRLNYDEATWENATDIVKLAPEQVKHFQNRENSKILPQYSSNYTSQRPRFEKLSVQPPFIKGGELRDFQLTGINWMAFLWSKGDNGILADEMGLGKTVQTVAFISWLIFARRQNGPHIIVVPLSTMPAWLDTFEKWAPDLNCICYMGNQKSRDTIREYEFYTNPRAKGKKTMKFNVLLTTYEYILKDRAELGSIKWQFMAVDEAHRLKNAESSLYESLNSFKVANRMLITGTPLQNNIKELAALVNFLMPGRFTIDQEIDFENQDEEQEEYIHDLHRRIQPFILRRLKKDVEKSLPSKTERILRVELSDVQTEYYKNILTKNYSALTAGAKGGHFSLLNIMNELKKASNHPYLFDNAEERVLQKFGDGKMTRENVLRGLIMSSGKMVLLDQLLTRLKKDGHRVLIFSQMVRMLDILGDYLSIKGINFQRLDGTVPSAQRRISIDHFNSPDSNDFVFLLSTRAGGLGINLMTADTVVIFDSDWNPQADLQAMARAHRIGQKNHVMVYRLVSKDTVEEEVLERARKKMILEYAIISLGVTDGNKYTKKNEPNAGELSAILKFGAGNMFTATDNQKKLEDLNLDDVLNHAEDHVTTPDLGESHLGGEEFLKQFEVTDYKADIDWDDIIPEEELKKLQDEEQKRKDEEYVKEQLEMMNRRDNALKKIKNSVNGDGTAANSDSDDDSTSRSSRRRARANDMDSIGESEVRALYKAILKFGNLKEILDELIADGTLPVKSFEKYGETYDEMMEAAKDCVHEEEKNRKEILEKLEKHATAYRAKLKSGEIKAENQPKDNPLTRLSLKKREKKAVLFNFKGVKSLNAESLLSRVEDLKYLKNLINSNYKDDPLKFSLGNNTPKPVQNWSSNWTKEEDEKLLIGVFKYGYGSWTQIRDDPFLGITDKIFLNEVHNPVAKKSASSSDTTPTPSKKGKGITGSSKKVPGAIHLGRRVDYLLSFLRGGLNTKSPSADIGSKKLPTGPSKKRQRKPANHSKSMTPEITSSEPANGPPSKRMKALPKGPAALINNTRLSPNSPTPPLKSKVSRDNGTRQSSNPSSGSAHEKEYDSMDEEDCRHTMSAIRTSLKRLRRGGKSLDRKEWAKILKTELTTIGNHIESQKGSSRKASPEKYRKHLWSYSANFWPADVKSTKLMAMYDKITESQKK

Sequence of Sialic acid-binding Ig-like lectin 9 (Homo sapiens) (Q9Y336 whole entry): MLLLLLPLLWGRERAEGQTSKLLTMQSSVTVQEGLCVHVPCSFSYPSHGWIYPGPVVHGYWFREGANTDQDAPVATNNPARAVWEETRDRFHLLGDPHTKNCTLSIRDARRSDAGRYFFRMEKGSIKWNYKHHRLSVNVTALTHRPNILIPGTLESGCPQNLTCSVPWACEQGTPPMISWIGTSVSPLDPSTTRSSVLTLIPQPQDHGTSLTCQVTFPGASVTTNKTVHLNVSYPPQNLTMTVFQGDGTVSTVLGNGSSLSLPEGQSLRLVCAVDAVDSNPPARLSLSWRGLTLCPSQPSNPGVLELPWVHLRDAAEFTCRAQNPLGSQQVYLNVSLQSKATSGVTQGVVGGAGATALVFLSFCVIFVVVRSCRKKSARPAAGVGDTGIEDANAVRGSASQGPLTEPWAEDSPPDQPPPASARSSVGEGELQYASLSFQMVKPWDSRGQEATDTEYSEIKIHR
Sequence of Protein translocase subunit SecA (Escherichia coli (strain K12)) (P10408 whole entry): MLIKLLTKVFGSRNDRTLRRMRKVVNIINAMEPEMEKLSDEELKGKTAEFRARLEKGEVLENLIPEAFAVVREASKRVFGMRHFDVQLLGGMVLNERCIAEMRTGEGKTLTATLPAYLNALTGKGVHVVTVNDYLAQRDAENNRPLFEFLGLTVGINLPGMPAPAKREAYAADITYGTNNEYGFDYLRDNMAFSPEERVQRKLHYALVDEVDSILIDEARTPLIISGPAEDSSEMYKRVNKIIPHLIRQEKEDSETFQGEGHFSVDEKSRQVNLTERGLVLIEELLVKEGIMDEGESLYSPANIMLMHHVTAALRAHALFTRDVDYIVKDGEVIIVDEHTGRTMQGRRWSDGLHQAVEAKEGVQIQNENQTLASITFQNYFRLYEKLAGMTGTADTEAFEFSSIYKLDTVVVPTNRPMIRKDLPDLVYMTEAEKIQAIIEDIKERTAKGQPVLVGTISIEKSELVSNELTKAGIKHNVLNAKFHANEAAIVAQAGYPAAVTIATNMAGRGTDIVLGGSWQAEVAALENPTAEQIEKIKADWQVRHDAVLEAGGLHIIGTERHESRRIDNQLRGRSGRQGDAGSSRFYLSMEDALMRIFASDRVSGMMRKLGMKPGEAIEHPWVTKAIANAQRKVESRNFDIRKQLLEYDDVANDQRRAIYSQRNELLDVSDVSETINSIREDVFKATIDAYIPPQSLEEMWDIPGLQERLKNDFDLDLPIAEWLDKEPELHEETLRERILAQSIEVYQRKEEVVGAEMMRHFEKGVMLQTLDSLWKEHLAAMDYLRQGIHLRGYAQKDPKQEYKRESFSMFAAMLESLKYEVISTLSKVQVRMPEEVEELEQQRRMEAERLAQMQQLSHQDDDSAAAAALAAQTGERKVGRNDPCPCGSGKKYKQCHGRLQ

| Structure (SMILES) | Percent Effect [1] [%] | Percent Effect [2] [%] | Percent Effect [3] [%] | Percent Effect [4] [%] | Percent Effect [5] [%] | Percent Effect [6] [%] | Percent Effect [7] [%] | Percent Effect [8] [%] | Percent Effect [9] [%] | Percent Effect [10] [%] | Percent Effect [11] [%] |
| --- | --- | --- | --- | --- | --- | --- | --- | --- | --- | --- | --- |
| CC(=O)N1CCOCC2(CCN(Cc3ccc(C)s3)CC2)C1 | -3.46 | 10.7 | -5.5 | -0.245 | 6.37 | -51.8 | 2.91 | -1.39 | 4.17 | 5 | -7.22 |
| Cc1nn(C)c(Cl)c1CNCc1cccnc1N1CCN(C)CC1 | -3.92 | 13.2 | 2.58 | 7 | 2.24 | -5.92 | 17.4 | 4.03 | 3.19 | 18.2 | -6.12 |
| O=C(c1ccccn1)N1Cc2nccn2CC(COc2cccnc2)C1 (configuration not stated) | 0.812 | 13.3 | 0.132 | 2.56 | -0.193 | -54.7 | 4.96 | 20.5 | 4.17 | 15 | -4.96 |
| Cc1cnn(C2CCCN(C(=O)c3ccnc(-n4ccnc4)c3)C2)c1 (configuration not stated) | -2.31 | 8.86 | 2.83 | 0.259 | -0.513 | 3.66 | 8.23 | 0.141 | 4.17 | 17.7 | -27.2 |
| COc1cccc(COCC(=O)N2CCN(CC(C)(C)O)CC2)c1 | 1.47 | -5.26 | 7.35 | 8.14 | -3.76 | 6.51 | -0.167 | 21 | 1.47 | -2.44 | -5.7 |
| Nc1cc(CCCNC(=O)NC2CC2)nn1-c1ccccc1 | -3.6 | 5.48 | 1.41 | -7.75 | -6.27 | -6.82 | 14.7 | 3.12 | 0 | 5 | -2.26 |
| CC(=O)NC1CCCN(C(=O)c2ccc(Br)cc2O)C1 (configuration not stated) | -4.72 | 8.11 | -9.01 | 7.98 | -2.92 | 1.6 | 5.95 | 3.4 | 6.4 | 16.1 | -2.5 |
| CC(C)CN1CCCn2nc(CNC(=O)CCN)cc2C1 | -6.28 | 5.33 | 4.29 | 6.76 | 1.85 | 3.65 | 13.4 | 7.88 | 6.01 | 16.1 | -5.7 |
| Cc1ccc(-c2cccc(-c3ccn(CCN4CCCC4)n3)c2)nn1 | -0.771 | -8.11 | -1.02 | 3.72 | -3.09 | 0.952 | 4.31 | 7.06 | 5.82 | 0 | 0.00646 |
| O=C(CN1CCNCC1)N1CC[C@@H](c2ccc3ccccc3c2)[C@H](O)C1 | -0.963 | 8 | -4.87 | 12.2 | 0.876 | 2.08 | 14.7 | 10.1 | 7.1 | 13.6 | -3.45 |
| CN(Cc1cc(-c2ccccc2)no1)C1CCCN(c2cccnn2)C1 (configuration not stated) | -6.51 | -20.8 | 0.498 | 15.7 | -3.93 | -3.2 | 2.37 | 7.74 | 15.5 | 14.6 | 18.5 |
| CCc1cnc(N2CCC3(CC2)CN(c2cccnc2)C(=O)CO3)nc1 | -5.43 | 0 | 2.98 | -2.45 | -3.03 | -4.78 | 7.01 | 26.6 | -4.32 | -7.69 | 6.26 |
| CCOCC1CN(C)Cc2cnn(CC3CCCC3)c21 (configuration not stated) | 0.927 | 5.48 | 0.312 | 7.92 | 7.14 | 2 | 9.68 | -29.3 | 7.29 | 11.1 | -3.7 |
| Cc1ccc(CN2CCCn3nnc(COCC4CC4)c3C2)s1 | 0.823 | 16 | 9.89 | -6.88 | -2.76 | -11 | 6.96 | 12.7 | 5.32 | 11.5 | -3.12 |
| CCC(O)CN1CCN(C(=O)c2cccn2Cc2ccccc2)CC1 (configuration not stated) | -7.42 | 10.1 | -1.72 | 3.91 | -5.95 | -0.38 | -3.69 | 20.8 | 0.493 | 11.4 | -3.89 |
| O=C(NC1CC1)[C@H]1C[C@@H]2CCN(CCc3ccccc3)C[C@H]2O1 | 2.18 | 10.7 | 9.4 | -8.83 | -7.28 | 2.56 | 4.85 | 4.51 | 1.06 | 11.5 | -2.58 |
| CC(C)OCCC(=O)N(C)CCCc1cc(-c2ccccc2)no1 | 2.05 | 18.9 | 5.99 | -0.12 | -8.08 | -1.66 | 13.3 | 22 | -1.98 | 3.66 | -5.36 |
| Cc1cnn(CC2CCCCN2C(=O)c2cc(C(N)=O)cs2)c1 (configuration not stated) | -8.81 | 1.27 | 1.77 | -2.33 | 0.308 | -2.37 | 8.4 | 17.1 | -1.04 | -5.06 | -0.902 |
| CC(C(=O)NCCCN1CCCCCC1=O)n1cncn1 (configuration not stated) | -2.32 | 21.1 | -0.014 | -11.5 | -1.4 | -5.04 | 8.04 | 2.75 | 5.42 | 13.6 | -7.45 |
| Cc1noc(C(C)C)c1C(=O)NCC(c1ccsc1)N(C)C (configuration not stated) | -1.69 | 15.2 | 2.11 | -4.7 | -5.19 | -1.52 | 13.3 | 32.5 | 1.48 | 11.4 | -5.47 |
| Cc1cc(C)n(CC2CCCN2CC(=O)N(C)Cc2cnn(C)c2)n1 (configuration not stated) | -5.54 | 8.11 | -10.7 | 3.9 | 1.04 | -4.01 | 13 | 9.55 | 6.4 | 13.6 | -11.6 |
| COc1ccc(C2CCCN2C(=O)c2csc(NC(C)=O)n2)cc1 (configuration not stated) | -5.5 | 18.2 | 41.8 | -5.49 | -3.37 | 2.85 | 4.56 | 17.3 | 6.8 | 12.2 | -8.21 |
